Reference: PubChem BioAssay AID1851 (National Center for Advancing Translational Sciences (NCATS), 2009)
The whole screen tested about 16,000 compounds, of which about 5,100 (32%) were called active. Not shown: some 25% with an inconclusive outcome. Calls follow the shape of the dose curve; as a rule, active = well fitted curve in the direction sought with a large enough effect; inconclusive = small, poorly fitted or top-dose-only effect, or effect the other way; inactive = no such curve, though single readings can be large or run the other way. The list shows a part of the results.

target: Cytochrome P450 3A4 (Homo sapiens) (UniProt P08684); test: Cytochrome panel assay with activity outcomes; settings: recombinant CYP, pro-luciferin dealkylation, luminescence, p450-cyp3a4; series mostly up to 57.1 µM; activity, negative = inhibition: at the top concentration
Sequence (P08684 whole entry, looked up): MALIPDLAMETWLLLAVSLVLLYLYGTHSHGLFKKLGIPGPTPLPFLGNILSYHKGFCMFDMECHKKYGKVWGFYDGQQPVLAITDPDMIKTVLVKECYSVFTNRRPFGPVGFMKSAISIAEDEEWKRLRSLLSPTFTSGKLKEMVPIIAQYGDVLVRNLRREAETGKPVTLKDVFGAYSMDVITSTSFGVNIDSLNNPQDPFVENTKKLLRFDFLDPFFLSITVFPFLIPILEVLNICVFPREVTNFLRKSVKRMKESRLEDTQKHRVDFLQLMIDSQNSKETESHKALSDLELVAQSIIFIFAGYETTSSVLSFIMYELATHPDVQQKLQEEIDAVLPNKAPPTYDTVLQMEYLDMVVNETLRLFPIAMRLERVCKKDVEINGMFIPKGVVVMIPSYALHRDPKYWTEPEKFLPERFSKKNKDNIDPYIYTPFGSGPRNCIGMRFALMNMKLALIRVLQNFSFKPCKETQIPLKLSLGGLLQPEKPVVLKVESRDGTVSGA
% is scaled to controls: 0 for no effect and ±100 for the full control effect.

Row | SMILES | activity, negative = inhibition | AC50
1 | Cc1nc(NC(=O)c2ccccc2)sc1-c1csc(Nc2ccc(Cl)cc2)n1 | 3.11% [at 2.29 µM] (inactive) | –
2 | COc1ccc2cc(CCNC(=O)C3CC3)c(=O)[nH]c2c1 | -21.9% (inactive) | –
3 | O=C(CSc1c[nH]c2ccccc12)N1CCOCC1 | – | 15.8 µM (active)
4 | O=C(C[C@@H](c1ccccc1)N1CCCCC1)c1ccccc1 | -9.31% [at 11.4 µM] (inactive) | –
5 | CC(=O)OC[C@H]1O[C@@H](O/N=C(\C)CCC(=O)OC[C@@H]2O[C@H](C#Cc3ccccc3)C=C[C@@H]2Oc2ccc(C)cc2)[C@H](OC(C)=O)[C@@H](OC(C)=O)[C@H]1OC(C)=O | – | 3.16 µM (active)
6 | Cc1noc(C)c1C(=O)N1CCC2(CCCN(C(c3ccccc3)c3ccccc3)C2)CC1 | -26.6% (inactive) | –
7 | CCc1nnc(NC(=O)CCC(=O)NCc2ccccc2OC)s1 | -29.3% (inactive) | –
8 | CCCC[C@H](CC)CN1CN(C[C@@H](CC)CCCC)CC(C)(N)C1 | -17.4% [at 25.6 µM] (inactive) | –
9 | O=C(CSC1CC(=O)N(CC(c2ccccc2)c2ccccc2)C1=O)Nc1ccc(Cl)cc1 (stereo unspecified) | – | 8.91 µM (active)
10 | O=C1C(Cc2ccccc2)C(c2ccccc2)N1c1ccccc1 (stereo unspecified) | -10.8% (inactive) | –
11 | CN(Cc1ccco1)c1cc(-c2ccccc2Cl)ncn1 | 16.5% (inactive) | –
12 | O=C(c1sc2ccccc2c1Cl)N(Cc1ccccc1)C1CCS(=O)(=O)C1 (stereo unspecified) | – | 11.2 µM (active)
13 | Cc1ccc(Nc2nnc(-c3ccc4c(c3)OCO4)o2)c(C)c1 | – | 3.16 µM (active)
14 | O=C1NC(c2cccc([N+](=O)[O-])c2)=CCN1c1ccccc1O | -24.7% (inactive) | –
15 | S=c1[nH]nc(CSCc2ccccc2Cl)n1-c1ccccc1 | – | 7.94 µM (active)
16 | COc1ccc2[nH]cc(CCNc3ncncc3-c3ccccc3C)c2c1 | – | 0.316 µM (active)
17 | COc1ccc(/C(O)=C2/C(=O)C(=O)N(CCCC(=O)O)C2c2ccc(OC)cc2)cc1 (stereo unspecified) | 3% (inactive) | –
18 | O=S1(=O)N[C@H]2CC[C@@H]3NS(=O)(=O)N[C@H]4CC[C@H](N1)N4S(=O)(=O)N23 | 5.02% [at 11.4 µM] (inactive) | –
19 | Fc1ccc(Cn2c(SCc3ccc(F)c(F)c3)nnc2C(F)(F)F)cc1 | – | 15.8 µM (active)
20 | CCCCOc1ccc(C(=O)N/C(=C\c2ccc(OC)cc2)C(=O)OCc2ccco2)cc1 | – | 3.98 µM (active)
21 | CCOC(=O)c1cnc(-c2ccccc2)nc1Oc1ccc(Cl)cc1 | 0.243% (inactive) | –
22 | Cc1cccc(N2CCN(C(=O)CCCn3c(=S)[nH]c4cc5c(cc4c3=O)OCO5)CC2)c1C | – | 0.794 µM (active)
23 | Oc1ccc(Cc2nccc3cc(O)c(O)cc23)cc1O | -11.6% [at 11.4 µM] (inactive) | –
24 | O=C(CN(c1ccccc1)S(=O)(=O)c1ccccc1)NCCSCc1ccco1 | – | 14.1 µM (active)

Row | SMILES | activity, negative = inhibition | AC50
25 | O=C(O)c1nn(-c2ccccc2)nc1-c1nn(-c2ccccc2)nc1C(=O)O | 11.6% (inactive) | –
26 | N[C@H](CCC(=O)NCC(=O)O)C(=O)O | -5.94% (inactive) | –
27 | CC(C)(C)NC(=O)C(=O)N/N=C/c1ccc(Br)cc1 | 8.12% (inactive) | –
28 | COc1ccc(NC(C)=O)cc1NC(=O)CN1CCN(C2c3ccccc3-c3ccccc32)CC1 | – | 10 µM (active)
29 | Clc1ccccc1-c1nc(-n2ccnc2)c2ccccc2n1 | – | 0.501 µM (active)
30 | O=C1C(SCCO)=C(SCCO)C(=O)c2ccccc21 | – | 25.1 µM (active)
31 | COC(=O)c1nn(C23CC4CC(CC(C4)C2)C3)c2c1C(=O)N(c1ccc(F)cc1)C2=O | -13% (inactive) | –
32 | c1ccc(-c2nc3ccccn3c2NCc2ccc3c(c2)OCO3)cc1 | – | 0.501 µM (active)
33 | O=C1CN=C(Nc2ccccc2)N1Cc1cccs1 | -6.15% [at 2.29 µM] (inactive) | –
34 | O=C(Nc1ccccc1)N1CCCC2(CCN(C(=O)c3csnn3)CC2)C1 | – | 15.8 µM (active)
35 | COc1ccc(-c2nc3cnc(N(C)C)nc3n(CCc3ccccc3)c2=O)cc1 | -16.1% (inactive) | –
36 | COCC(=O)N(C)c1nnc(-c2ccc([N+](=O)[O-])cc2)s1 | -5.26% [at 2.29 µM] (inactive) | –
37 | NCCSCCC(=O)O | -1.66% [at 11.4 µM] (inactive) | –
38 | Cc1ccc(S(=O)(=O)ON=C2CCN(S(=O)(=O)c3ccccc3)CC2)cc1 | 9.52% (inactive) | –
39 | COc1cc(/C=C(/NC(=O)c2ccccc2)C(=O)Nc2ccccc2)c([N+](=O)[O-])cc1OC | – | 0.794 µM (active)
40 | C/C(CC/C(C)=N/O)=N/O | -10.6% [at 11.4 µM] (inactive) | –
41 | CCN(c1nc(N)c(C(=O)N=C(N)N)nc1Cl)C(C)C | -18.6% (inactive) | –
42 | CCOc1cc(/C=C2/C(=N)N3C=CSC3=NC2=O)ccc1OCCCOc1ccccc1C | – | 15.8 µM (active)
43 | COC(=O)CCC(=O)Nc1cccc2ccccc12 | -5.86% (inactive) | –
44 | CN1CCN(CC(O)c2ccccc2)CC1 (stereo unspecified) | -0.756% (inactive) | –
45 | O=S(=O)(O)c1cc(N=Nc2cccc3ccccc23)c(O)c2ncccc12 | -5.6% [at 11.4 µM] (inactive) | –
46 | Cc1onc(-c2ccccc2Cl)c1C(=O)NCC(=O)O | -12.3% (inactive) | –
47 | CC(=O)OC[C@@H]1O[C@@H](O/N=C2/C[C@@H](O)[C@@H](O)[C@@H]3[C@@H]4C(=O)N([C@@H](C)c5ccccc5)C(=O)[C@H]4CC[C@H]23)[C@H](OC(C)=O)[C@H](OC(C)=O)[C@@H]1OC(C)=O | -29.1% [at 11.4 µM] (inactive) | –
48 | CCCn1nnnc1NC(=O)c1ccc(C)cc1Cl | -5.2% (inactive) | –

Row | SMILES | activity, negative = inhibition | AC50
49 | COC(=O)C/C=C\[C@H](C)[C@H](CO)NS(=O)(=O)c1ccc(C)cc1 | -5.02% [at 11.4 µM] (inactive) | –
50 | Cc1cccc(NC(NC(=O)c2cccnc2)C(Cl)(Cl)Cl)c1 (stereo unspecified) | – | 10 µM (active)
51 | CCOC(=O)c1c(C)c(C(=O)N2CCCCCC2)c(C)n1C | – | 7.94 µM (active)
52 | O=C(NCc1cccs1)C1CCN(S(=O)(=O)c2cccc3nsnc23)CC1 | – | 12.6 µM (active)
53 | COc1ncc2nc(-c3ccc(F)cc3)c(=O)n(Cc3ccc(F)cc3)c2n1 | – | 3.16 µM (active)
54 | CC(=O)Nc1ccc(NC(=O)Cn2c(-c3ccc(F)cc3)cnc2SCC(=O)Nc2c(C)cccc2C)cc1 | – | 3.16 µM (active)
55 | CC(C)CC(=O)N1CCN(Cc2cccc(F)c2)CC1 | -12.1% (inactive) | –
56 | c1ccc(Cn2c(CN3CCCC3)nc3ccccc32)cc1 | -12.3% [at 2.29 µM] (inactive) | –
57 | Cc1ccccc1OCCNC(=S)Nc1ccccc1 | – | 12.6 µM (active)
58 | COc1cccc(/C=c2/s/c(=C(\C#N)C(=O)N3CCOCC3)n(-c3ccccc3)c2=O)c1 | – | inactive
59 | COc1cccc(C(=O)Nc2nc3c(s2)CN(C)CC3)c1 | 12.5% (inactive) | –
60 | Cc1cccc(CNc2nc(-c3cccc(NS(C)(=O)=O)c3)nc3ccccc23)c1 | – | 5.01 µM (active)
61 | CN(C)Cc1ccccc1-c1cncnc1NC1CC1 | – | 12.6 µM (active)
62 | CCOC(=O)N1CCN(C(=O)C(C)SCc2ccccc2)CC1 (stereo unspecified) | -12.5% (inactive) | –
63 | CC(=O)OCCCN1c2ccccc2Nc2nnc(-c3ccccc3)cc21 | – | 12.6 µM (active)
64 | O=C(Cc1ccccc1)NC1CCN(S(=O)(=O)c2ccc(C(=O)O)cc2)CC1 | 10.8% (inactive) | –
65 | CCOC(=O)c1cnc2cc(-c3ccc(C)cc3)nn2c1-c1ccccc1 | – | 20 µM (active)
66 | O=C(C1CCN(S(=O)(=O)c2cccc3nsnc23)CC1)N1CCCc2ccccc21 | – | 14.1 µM (active)
67 | O=C(c1ccco1)N1CCN(c2cc(=O)n(C3CCCCC3)c(=O)[nH]2)CC1 | -12.1% (inactive) | –
68 | N=C(N)c1ccccc1 | 3.54% (inactive) | –
69 | CCCC1CCC(c2ccc(C(N)=O)cc2)CC1 (stereo unspecified) | -23.3% (inactive) | –
70 | O=C(Cn1nnc2ccccc21)N1CCCCC1 | -1.52% (inactive) | –
71 | CCOC(=O)CCN1C(=O)[C@H]2[C@H]3[C@H](O)[C@H](O)C/C(=N/OC/C=C(\C)CCC=C(C)C)[C@H]3CC[C@@H]2C1=O | -16.7% [at 11.4 µM] (inactive) | –
72 | c1ccc(-c2nc(-c3cccs3)[nH]c2-c2ccccc2)cc1 | – | 11.2 µM (active)

Row | SMILES | activity, negative = inhibition | AC50
73 | CN(C)/C=N/c1ncc(C(=O)c2ccc3ccccc3c2)s1 | -17% (inactive) | –
74 | CCNc1ncc2nc(-c3cccs3)c(=O)n(Cc3cccs3)c2n1 | – | 6.31 µM (active)
75 | Cc1cccc(CNc2cc(-c3ccc(C(=O)N(C)C)cc3)ncn2)c1 | – | 3.16 µM (active)
76 | COc1ccc(S(=O)(=O)N2CCC(NC(=O)Nc3ccc(C)cc3)CC2)cc1 | – | 8.91 µM (active)
77 | CCN(CC)c1ccc2c(c1)OC(N)=C(C#N)C2c1cccnc1 (stereo unspecified) | – | 0.891 µM (active)
78 | CCn1c(SCC(=O)N2CCOCC2)nc2oc3c(Cl)cc(Cl)cc3c(=O)c2c1=O | – | 11.2 µM (active)
79 | O=C(/C=C/c1ccccc1)NNC(=O)c1cccnc1 | -12% [at 2.29 µM] (inactive) | –
80 | Cn1c(=O)c2c(nc(NCCNc3nc4c(c(=O)n(C)c(=O)n4C)n3C)n2C)n(C)c1=O | 8.34% [at 11.4 µM] (inactive) | –
81 | Cc1cccc(C2NC(=O)c3c(sc(C)c3C)N2)c1O (stereo unspecified) | – | 12.6 µM (active)
82 | COc1ccc(Oc2nc3ccccc3nc2C(F)(F)F)cc1 | 2.66% [at 2.29 µM] (inactive) | –
83 | CC(C)CCOc1ccc(NC(=O)C2OC3OC(C)(C)OC3C3OC(C)(C)OC23)cc1 (stereo unspecified) | -3.7% [at 2.29 µM] (inactive) | –
84 | COc1ccc(-n2c(CNC(=O)c3ccc(S(=O)(=O)N4CCCC4)cc3)n[nH]c2=S)cc1 | – | 12.6 µM (active)
85 | O=C(O)c1ccc(Cc2ccccc2C(=O)O)cc1 | -8.32% [at 11.4 µM] (inactive) | –
86 | CCOC(=O)c1ccc(NC(=O)COc2ccccc2OC)cc1 | – | 31.6 µM (active)
87 | CCN(CC)C(=O)CSc1nnc(-c2cc3ccccc3cc2O)n1CC | – | 7.94 µM (active)
88 | Cc1c(C(=O)O)nc(/C=C\C(=O)O)[nH]c1=O | -3.36% [at 11.4 µM] (inactive) | –
89 | C[C@@](N)(C(=O)O)c1ccc(S(=O)(=O)O)cc1 | -3.33% (inactive) | –
90 | Cc1noc(C)c1-c1cc(N(C)Cc2ccco2)ncn1 | -29.1% (inactive) | –
91 | CCNc1ncc2nc(-c3ccccc3)c(=O)n(Cc3cccs3)c2n1 | – | 15.8 µM (active)
92 | Fc1nc(N2CCCC2)c(F)c(Oc2ccccc2Oc2c(F)c(F)nc(N3CCCC3)c2F)c1F | 17.1% (inactive) | –
93 | COC(=O)\C(C(C)=O)=C(/C=C/C=C/C=C/N(C)C)N(C)C | 1.83% [at 2.29 µM] (inactive) | –
94 | CSc1nc(-c2ccc(C)cc2)nc(C(Cl)Cl)n1 | -4.04% (inactive) | –
95 | O=C(Nc1ccccc1)N1CCCC2(CCN(C(=O)c3cc(C(F)(F)F)cc(C(F)(F)F)c3)CC2)C1 | – | 15.8 µM (active)
96 | N=C(c1ccc2ccccc2c1)c1ccccc1Cc1ccccc1 | -11.9% [at 11.4 µM] (inactive) | –
